# Test results from publication PMC12670160, “A drug-repurposing screen of FDA- and EMA-approved drugs identifies two NF-κB inhibitors active against eumycetoma” (Journal of Antimicrobial Chemotherapy, 2025).
# Counter-ions that a name gives are not always drawn. Like-named read-outs stand apart in the source and are kept apart here. The campaign covered roughly 5,300 compounds. About 130 (2.5%) showed an effect of 50% or more. The full list was thinned out, with strong results kept by preference.
# Test system: M. mycetomatis strain mm55
# Details: primary screen, metabolic activity vs growth control, 96 h, 2 µM, inhibitor
Compound,% viability [%],% viability (Madurella mycetomatis metabolic activity at 2µM (%)) [%]
"CC(C)C[C@@H](N)C(=O)N[C@H]1C(=O)N[C@@H](CC(N)=O)C(=O)N[C@H]2C(=O)N[C@H]3C(=O)N[C@H](C(=O)N[C@H](C(=O)O)c4cc(O)cc(O)c4-c4cc3ccc4O)[C@H](O)c3ccc(c(Cl)c3)Oc3cc2cc(c3O[C@@H]2O[C@H](CO)[C@@H](O)[C@H](O)[C@H]2O[C@H]2C[C@](C)(N)[C@H](O)[C@H](C)O2)Oc2ccc(cc2Cl)[C@H]1O [ONC0002123, norvancomycin hydrochloride]",86.02,–
"O=c1c2ccccc2nc2n1CCc1c-2[nH]c2ccccc12 [ONC0004955, rutaecarpine rutecarpine]",80.68,–
"CCOC(=O)c1ccc(N)cc1 [ONC0003279, benzocaine]",69.74,–
"CC/C(=C(\c1ccc(O)cc1)c1ccc(OCCN(C)C)cc1)c1ccccc1 [ONC0002197, afimoxifene]",79.17,–
"CC(C)(C)c1cc(C(C)(C)C)c2c(c1)C(O)(C(F)(F)F)C(=O)O2 (stereo not drawn) [ONC0001539, racbhff]",123.7,–
"CC(C)C(=O)SCCCCC[C@H](NC(=O)OC(C)(C)C)C(=O)NC12CC3CC(CC(C3)C1)C2 [ONC0002528, tcshdac620b]",72.9,–
"[N-]=[N+]=N[C@]1(CO)O[C@@H](n2ccc(N)nc2=O)[C@@H](O)[C@@H]1O [ONC0000950, ro9187]",66.7,–
"COc1ccc(/C=C/CCCCOc2ccc(C(=O)c3cccc(C(=O)O)c3)cc2CCC(=O)O)cc1 [ONC0003815, ly223982]",21.75,–
"COc1cc(-n2c(S)nc3ccccc3c2=O)c(Cl)cc1Cl [ONC0004315, mdivi1]",127.2,–
"CC(C)(C)c1ccc(-c2nc3c(N4CCN(Cc5ccc6nccnc6c5)CC4)cccc3[nH]2)cc1 [ONC0001828, way207024]",97.56,–
"COC[C@H](NC(=O)c1cnc(C)s1)C(=O)N[C@@H](COC)C(=O)N[C@@H](Cc1ccccc1)C(=O)C1(C)CO1 (stereo partly drawn) [ONC0004389, oprozomib onx 0912]",101.4,–
"CN1CCC2=C(C1)C(c1ccccc1)c1ccccc12 (centres unmarked) [ONC0001922, phenindamine]",47.96,–
"O=C(O)c1ccc[n+]([O-])c1 [ONC0005291, oxiniacic acid]",104,–
"CC/C(=C(/CC)c1ccc(O)cc1)c1ccc(O)cc1 [ONC0003197, diethylstilbestrol]",93.2,–
"Clc1ccc(C(Cn2ccnc2)OCc2ccc(Sc3ccccc3)cc2)c(Cl)c1 (stereo not drawn) [ONC0004926, fenticonazole nitrate]",131.8,–
"CC(C)(N)CC12CC3CC(CC(C3)C1)C2 [ONC0004056, somantadine]",120.7,–
"C[C@@]12CC[C@@H]3[C@@](CC[C@H]4[C@@]3(C)CCC[C@@]4(C)C(=O)O)(CC1=O)C2 [ONC0002858, isosteviol]",83.56,–
"CN(C)c1ccc2c(c1)Sc1cc(N(C)C)ccc1N2.CS(=O)(=O)O [ONC0001830, leucomethylene blue mesylate]",74.38,–

Compound,% viability [%],% viability (Madurella mycetomatis metabolic activity at 2µM (%)) [%]
"CCCCCC(C)N (stereo not drawn) [ONC0003207, tuaminoheptane sulfate]",110.6,–
"C=C(NNC(=S)NNC(=S)Nc1ccccc1Cl)c1ccccn1 [ONC0001982, n2chlorophenyl22e212pyridinylethylidenehydrazinocarbothioylhydrazinecarbothioamide]",78.69,–
"Clc1ccc(C(Cn2ccnc2)OCc2c(Cl)cccc2Cl)c(Cl)c1 (stereo not drawn) [Isoconazole nitrate (Travogen), Isoconazole nitrate]",2.362,–
"NC(N)=NCCC[C@H](N)C(=O)NCC(=O)N[C@@H](CC(=O)O)C(=O)N[C@@H](CO)C(=O)O [ONC0002282, argglyaspser]",101.1,–
"NCCCCCCCCCCNS(=O)(=O)c1cccc2c(Cl)cccc12 [ONC0002708, a7]",47.48,–
N#C/C(=C1/SCC(c2ccccc2Cl)S1)n1ccnc1 (stereo not drawn) [Lanoconazole],3.92,–
"CCOC(=O)NNc1ccc(N(CC)CC(C)O)nn1 (centres unmarked) [ONC0001944, cadralazine]",72.29,–
"O=C1c2ccccc2NC2=CCCCCN12 [ONC0003231, 78910tetrahydroazepino21bquinazolin126hone]",99.72,–
"Clc1ccc(CSC(Cn2ccnc2)c2ccc(Cl)cc2Cl)cc1 (stereo not drawn) [ONC0000678, sulconazole nitrate]",120.3,–
"[N-]=[N+]=N[C@]1(CO)O[C@@H](n2ccc(N)nc2=O)[C@H](O)[C@@H]1O [ONC0001768, r1479]",81.29,–
"c1ccc(-c2ncc(CN3CCN(c4ncccn4)CC3)[nH]2)cc1 [ONC0000007, ngd941]",130.5,–
"COc1ccc(/C=C/C(=O)O)cc1 [ONC0003824, trans4methoxycinnamicacid]",65.15,–
"FC(F)(F)Oc1ccc2[nH]c(-c3ccc(OCCOCCOc4ccc(-c5nc6cc(OC(F)(F)F)ccc6[nH]5)nc4)cn3)nc2c1 [ONC0000980, ai1049]",83.7,–
"NC(Cc1ccc(O)cc1)C(=O)O (stereo not drawn) [ONC0003385, dltyrosine]",63.01,–
"CCC(O)(CC(N)=O)c1ccccc1 (stereo not drawn) [ONC0003599, 3hydroxy3phenylpentanamide]",105.2,–
"CSCC[C@H](N)C(=O)O [ONC0005517, lmethionine]",–,102.8
"CC[C@H](C)[C@H](NC(=O)[C@H](Cc1ccc(O)cc1)NC(=O)[C@@H](NC(=O)[C@H](CCCNC(=N)N)NC(=O)[C@@H](N)CC(=O)O)C(C)C)C(=O)N[C@@H](Cc1cnc[nH]1)C(=O)N1CCC[C@H]1C(=O)N[C@@H](Cc1ccccc1)C(=O)O [ONC0002134, angiotensin ii human]",79.83,–
